Assay outcomes from PubChem BioAssay.
Rows were chosen to be rich in hits. Some 21% of all compounds tested hit in one or more screens of this group.
Shiga toxin inh: Shiga toxin inhibition; Vero cells, Shiga toxin protein synthesis inhibition reporter; inhibition, % at 38.7 µM; 290,000 tested, 9.2% active; AID 2315; in the data active = inhibition mostly above about 28%, no sharp cut-off; inactive = mostly below about 43%; note: 0% is about no effect
HCV inhibitor: blocks hepatitis C virus; AID 651820; Potency, µM (top dose mostly 41.8 µM), inactives show at the highest dose activity change, negative = inhibition, hits mostly inhibitors; Huh7.5.1 HCVcc-Cre infection, luciferase reporter, 44 h; 340,000 tested, 3.4% active; note: potency is the fitted concentration of half-maximal effect; % is set by controls: 0 for no effect and ±100 for the full control effect
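Whole-lifecycle infectious HCVcc-Cre system; cells 1,000/well, compound then virus (~0.5 moi) added 4 h after plating, 44 h culture. Luciferase read 15 sec following 15 min substrate incubation, room temp.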
HCMV inh: human cytomegalovirus inhibition; HFF cells, HCMV-luciferase reporter, 72 h; active compounds read low; activity change, negative = inhibition, % at 57.5 µM; 410,000 tested, 4.5% active; AID 1259415; in the data active = activity change below about -60%; inconclusive = no clear call, values can overlap the other calls; inactive = above about -39%; note: % is set by controls: 0 for no effect and ±100 for the full control effect
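Cell-based, HFFs, 1000 cells/well, 16 h 37C; cpds in DMSO + HCMV-luc, MOI 1 PFU/cell; 72 h 37C; OneGlo luminescence after 5 min RT; norm. to buffer vs Salinomycin 10uM.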
Pf growth 48h: inhibits P. falciparum growth in the first generation, 48 h; P. falciparum luciferase growth in erythrocytes, 48 h; Potency, µM (top dose mostly 28.7 µM), for the others: at the top dose activity change, negative = inhibition, actives largely listed as inhibitors; 310,000 tested, 5.9% active; note: potency is the fitted concentration of half-maximal effect; % is set by controls: 0 for no effect and ±100 for the full control effect
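Read-out is firefly luciferase luminescence from an integrated reporter in P. falciparum, so falling signal marks reduced parasite growth. Infected erythrocytes were at 2% hematocrit and 0.1% parasitemia (final) in Albumax-supplemented RPMI 1640.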
CHX counter: counter-screen hit for Shiga toxin inhibitors, cycloheximide; 300,000 tested, 12% active; max response, %; cell reporter, cycloheximide protein synthesis inhibition counterscreen; in the data active = max response mostly above about 13%, no sharp cut-off; inactive = mostly below about 14%; note: read at 38.3 µM for the half of the compounds with a filed dose; 0% is about no effect
Pf growth 96h: P. falciparum growth inhibition at 96 hours; P. falciparum luciferase reporter growth, 96 h; Potency, µM (series often up to 28.7 µM), for the others: top-dose activity change, negative = inhibition, usual class: inhibitors; 320,000 tested, 6.9% active; AID 504834; note: potency is the fitted concentration of half-maximal effect; % is set by controls: 0 for no effect and ±100 for the full control effect
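Plates of compound plus infected erythrocytes (2% hematocrit, 0.05% parasitemia final) incubate 96 hours, 37 C, 5% CO2. Detection reagent added; reduced luminescence from the parasites' luciferase reporter flags inhibition.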
* marks the source's active call; other numbers are inactive results. Unless noted, calls come from the whole dose curve; as a rule, active = well fitted inhibition curve with a large enough effect; inconclusive = small, poorly fitted or top-dose-only effect, or another doubt; inactive = no such curve, though single readings can be large or run the other way.

`COc1ccc(Cl)cc1NC(=O)N1CCC2(CC1)Oc1ccccc1C(=O)N2Cc1ccc(F)cc1` gave HCMV inh 3.
Screening O=C(NC1CCN(S(=O)(=O)c2cccc(F)c2)CC1)c1ccc(F)cc1 returned Shiga toxin inh 2, HCV inhibitor 9%, HCMV inh -30, Pf growth 48h inconclusive, CHX counter 2 and Pf growth 96h 10µM*.
COc1ccc2c(OC)cc(-c3ccccc3)nc2c1 was read as Shiga toxin inh 12, HCV inhibitor 10µM*, HCMV inh -5, Pf growth 48h -7%, CHX counter -1 and Pf growth 96h inconclusive.
`COc1cccc(Nc2ccc3cc(S(=O)(=O)N4CCC(C)CC4)ccc3n2)c1` gave HCMV inh -87*.
`COc1ccccc1C(=O)N=Nc1c(O)[nH]c2ccc([N+](=O)[O-])cc12` gave Shiga toxin inh 30, HCV inhibitor -28%, HCMV inh 55, Pf growth 48h 10µM*, CHX counter 13 and Pf growth 96h inconclusive.
Screening CCOc1ccc(NC(=O)NC2CCCCCCC2)cc1 returned Shiga toxin inh 91*, HCV inhibitor -4%, HCMV inh 35, Pf growth 48h 80%, CHX counter 51* and Pf growth 96h inconclusive.
CC(C)C(=O)Nc1cccc(NC(=S)NC(=O)c2ccc(Cl)cc2)c1 was read as Shiga toxin inh 67*, HCV inhibitor inconclusive, HCMV inh -73*, Pf growth 48h 27%, CHX counter 65* and Pf growth 96h 6%.
Cc1cc(N2CCOCC2)nc2ccc(NC(=S)N3CCCCC3C)cc12 (stereo unspecified) was read as Shiga toxin inh 19, HCV inhibitor inconclusive, HCMV inh inconclusive, Pf growth 48h inconclusive, CHX counter 31* and Pf growth 96h inconclusive.
Screening COc1ccccc1-c1nnc(SCC(=O)OC(C)C)o1 returned Shiga toxin inh 35*, HCV inhibitor 0%, HCMV inh 48, Pf growth 48h -2% and CHX counter 17.
Cc1cccc(NC(=S)N2CCN(S(C)(=O)=O)CC2)c1 was read as Shiga toxin inh 42, HCV inhibitor 2%, HCMV inh -25, Pf growth 48h 3%, CHX counter -1 and Pf growth 96h 30%.
Screening CS(=O)(=O)c1ccc2nc(NC(=O)CCNC(=O)c3ccc([N+](=O)[O-])cc3)sc2c1 returned HCV inhibitor inconclusive, HCMV inh -21, Pf growth 48h inconclusive and Pf growth 96h 0.74µM*.
`Cc1cc(C)cc(-n2c(C)nc3cc(C(=O)NCc4ccccc4Cl)ccc32)c1` gave HCMV inh -20.
COc1cc(/C=C(\C#N)C(=O)Nc2ccccn2)ccc1O was read as Shiga toxin inh 52*, HCV inhibitor 17%, HCMV inh inconclusive, Pf growth 48h 13%, CHX counter 19* and Pf growth 96h 8%.
Screening Cc1nc(CC(=O)Nc2nccs2)cs1 returned Shiga toxin inh -16, HCV inhibitor 35%, HCMV inh 25, Pf growth 48h 39%, CHX counter -2 and Pf growth 96h 32%.
`CCn1cc(/C=C(\NC(=O)c2ccccc2)C(=O)N2CCOCC2)c2ccccc21` gave Shiga toxin inh -5, HCV inhibitor 7%, HCMV inh 20, Pf growth 48h -2%, CHX counter -2 and Pf growth 96h 25%.
Screening Nn1c(SCc2cccc(F)c2)nnc1-c1ccncc1 returned Shiga toxin inh -3, HCV inhibitor 7%, HCMV inh 2, Pf growth 48h 30%, CHX counter 17 and Pf growth 96h 0%.
Screening O=C(COC(=O)c1c(Cl)ccc(Cl)c1Cl)NCC1CCCO1 (stereo unspecified) returned HCV inhibitor 2% and HCMV inh -17.
Screening CCCCn1c(=O)n(CC(=O)Nc2ccc(OC)c(Cl)c2)c(=O)c2c1nc(CO)n2CCC returned Shiga toxin inh -12, HCV inhibitor -21%, HCMV inh 31, Pf growth 48h 10µM* and CHX counter 7.
Screening O=C(c1cnc2n(c1=O)CCS2)N1CCCc2ccccc21 returned Shiga toxin inh -2, HCV inhibitor -3%, HCMV inh 29, Pf growth 48h -1%, CHX counter -2 and Pf growth 96h -55%.
`Cc1cccc([C@@H]2[C@@H]3C(=O)N(Cc4ccccc4)C(=O)[C@@H]3[C@]3(Cc4ccccc4)C(=O)N(c4ccc(C(F)(F)F)cc4)C(=O)N23)c1` gave HCV inhibitor 5%, HCMV inh inconclusive, Pf growth 48h 8.3µM* and Pf growth 96h 8.3µM*.
COc1cc2c(cc1OC)C(c1cccc(OC)c1OC)CC(=O)N2 (stereo unspecified) was read as Shiga toxin inh -5, HCV inhibitor -4%, HCMV inh -1, Pf growth 48h -20%, CHX counter -2 and Pf growth 96h inconclusive.
For COc1ccc(OC)c(N=c2oc3cc(O)ccc3cc2C(N)=O)c1 the results were Shiga toxin inh 5, HCV inhibitor inconclusive, HCMV inh 9, Pf growth 48h 11%, CHX counter 15 and Pf growth 96h 13µM*.
For CCCOC(=O)CSc1nc(N2CCOCC2)c2c(c1C#N)CC(C)(C)OC2 the results were Shiga toxin inh -13, HCV inhibitor -29%, HCMV inh -6, Pf growth 48h inconclusive, CHX counter -5 and Pf growth 96h 1.9µM*.
For CC(C)(C)n1ncc2c(=O)n(Cc3ccccc3Br)cnc21 the results were HCMV inh inconclusive, Pf growth 48h 2.9µM* and Pf growth 96h inconclusive.
For COc1ccc(CN(C)C(=O)[C@H]2O[C@@H](n3cnc4c(N)ncnc43)[C@H](O)[C@@H]2O)cc1OC the results were HCMV inh 33.
For Cc1ccccc1OCCn1cc(/C=C(\C#N)C(=O)NCc2ccco2)c2ccccc21 the results were Shiga toxin inh 40, HCV inhibitor -11%, HCMV inh -18, Pf growth 48h 6%, CHX counter 11 and Pf growth 96h -29%.
Screening CCOC(=O)c1c(NC(=O)CSc2nc3cccnc3n2C)sc(C(C)=O)c1C returned Shiga toxin inh -6, HCV inhibitor inconclusive, Pf growth 48h 12% and CHX counter -3.
For COc1ccc(-c2cn3cc(C(=O)NN)ccc3n2)cc1 the results were Shiga toxin inh 42*, HCV inhibitor 3%, HCMV inh -21, Pf growth 48h 187%, CHX counter 24* and Pf growth 96h 4.7µM*.
Screening CN(C)/N=N/c1nc[nH]c1C(N)=O returned Pf growth 48h -7% and Pf growth 96h 6%.
`COCCCC1CCN(C(=O)CCc2nnc(CCCCc3ccccc3)o2)CC1` gave Shiga toxin inh 28, HCV inhibitor inconclusive, HCMV inh -3, Pf growth 48h inconclusive, CHX counter 7 and Pf growth 96h inconclusive.
